Assay results published in PubChem BioAssay AID463173 (ICCB-Longwood Screening Facility, Harvard Medical School, 2010).
The whole screen tested about 52,000 compounds, of which about 1,700 (3.3%) were called active. Cut-off read from the data, not from the text of the source: active = survival mostly below about 52% (no sharp cut-off); inactive = mostly above about 56%. This excerpt belongs to a sample that is enriched for actives.

test system: Wild type; experiment: growth inhibition of S. aureus wild type versus tarO mutant, primary screen, teichoic acid synthesis inhibitors, RN4220, OD600 (AID 463173); conditions: S. aureus RN4220 wild type/DeltatarO growth, OD600, 18 h, hits give low values, screened at 18.75 µg/mL (by protocol)

Row | Compound | survival
1 | Cc1oc(-c2ccc(Cl)cc2)nc1CN1CCCC(C(=O)NCCc2ccccc2)C1 (stereo unspecified) | 29% (inactive)
2 | Cc1ccc(CNC(=O)C(=O)NCC(c2ccco2)S(=O)(=O)c2cccs2)cc1 (stereo unspecified) | 75% (inactive)
3 | CCN1CCN(C(=O)Cn2ncc3c4ccccc4n(Cc4c(C)cc(C)cc4C)c3c2=O)CC1 | 126% (inactive)
4 | CC(=O)c1cc2c(cc1N/C(=N/S(=O)(=O)c1ccccc1)c1ccc(Cl)cc1)OCO2 | -2% (active)
5 | COc1ccc(-c2noc(CN3CCN(c4ccccc4OC)CC3)n2)cc1OC | 83% (inactive)
6 | O=C(CSc1nc2c([nH]c3ccccc32)c(=O)n1-c1ccc(F)cc1)NCc1ccco1 | 88% (inactive)
7 | COCCCNC(=O)C1CCCN(C(=O)c2cnn(-c3ccc(F)cc3)c2-n2cccc2)C1 (stereo unspecified) | 128% (inactive)
8 | CC(=O)N1N=C(c2ccccc2)CC1c1ccccc1 (stereo unspecified) | 104% (inactive)
9 | Cc1nc2ccccn2c(=O)c1NC(=O)c1ccc(C(F)(F)F)cc1 | -2% (active)
10 | Cc1ccc(NC(=O)c2cc(S(=O)(=O)NC3CCCCCC3)ccc2F)cc1F | 79% (inactive)
11 | CC(NC(=O)C(=O)Nc1c2c(nn1-c1ccccc1)CSC2)c1ccccc1 (stereo unspecified) | 55% (inactive)
12 | COc1ccccc1CNC(=O)c1ccc(Cn2c(SCc3ccccc3)nc3cccnc32)cc1 | 10% (active)
13 | COc1ccc(CCN2CC(C(=O)NCCc3ccc(C)cc3)CC2=O)cc1OC (stereo unspecified) | 60% (inactive)
14 | Cc1oc2ncnc(N3CCCCC3)c2c1C(=O)NCC1CCN(Cc2cccc(F)c2)CC1 | -6% (active)
15 | CCc1cccc(NC(=O)c2c(C)oc3nc(C)nc(N4CCCC4)c23)c1 | 101% (inactive)
16 | Cc1cc(C(=O)N2CCN(c3cccc(C)c3C)CC2)c2c(C)nn(-c3ccccc3)c2n1 | 121% (inactive)
17 | COc1ccc(CCNC(=O)Cn2nc(C)n3c(cc4occc43)c2=O)cc1OC | 86% (inactive)
18 | CN(C(=O)CSc1cn(CC(=O)N2CCCC2)c2ccccc12)c1ccccc1 | 83% (inactive)
19 | CCN(c1ccccc1C)S(=O)(=O)c1nnc(NC(=O)c2ccc(OC)c(OC)c2)s1 | 42% (inactive)
20 | CCCN(CCC)CC(O)Cn1cc(/C=C/C(=O)c2ccc(C)cc2)c2ccccc21 (stereo unspecified) | -1% (active)
21 | Cc1[nH]c2ccccc2c1SCCNC(=O)c1ccc(F)cc1 | 64% (inactive)
22 | CSc1ncc(C(=O)NCc2ccccc2)c(-c2ccccc2)n1 | 10% (active)
23 | CCC(C)S(=O)(=O)c1oc(-c2cccs2)nc1S(=O)(=O)c1ccccc1 (stereo unspecified) | 16% (inactive)
24 | COc1ccc(-c2cc(C(=O)Oc3ccc(C)cc3)c3cc(C)ccc3n2)cc1 | 22% (inactive)

Row | Compound | survival
25 | O=C1CCCc2c1cc(C(=O)Nc1ccc(Cl)cn1)c(=O)n2-c1ccccc1 | 110% (inactive)
26 | O=S(=O)(Nc1nc2n(n1)C(c1ccc(F)cc1)C=C(c1ccccc1)N2)c1ccc(Cl)cc1 (stereo unspecified) | 14% (active)
27 | Cc1ccc(Cn2c(CN3CCC(C(=O)O)CC3)cc3ccccc32)cc1 | 82% (inactive)
28 | COc1cccc(CNC(=O)c2ccc3c(c2)N(Cc2ccc(F)cc2Cl)C(=O)c2ccccc2S3)c1 | 19% (inactive)
29 | O=C(Cn1c(=O)oc2ccccc21)NCc1cccc(Cl)c1 | 78% (inactive)
30 | Cc1ccc2cc(C#N)c(SCC(=O)NCc3ccco3)nc2c1 | 103% (inactive)
31 | Cc1cnc(=O)[nH]c1SCC(=O)Nc1nc2ccccc2s1 | 89% (inactive)
32 | CCN(CC)CCCNC(=O)c1nn(-c2ccc(OC)c(Cl)c2)c(=O)c2c1c1ccccc1n2C | 80% (inactive)
33 | CC(=O)Nc1ccc(S(=O)(=O)N2CCC(Oc3ccc(-n4cnnn4)cc3)CC2)cc1 | 118% (inactive)
34 | CCCNC(=O)CSc1c2c(nc3ccc(Cl)cc13)CCCC2 | 72% (inactive)
35 | Cc1ccc(-c2nnc(NC3CCCC3)s2)cc1 | 126% (inactive)
36 | CCOC(=O)c1cnc2c(C)c(Cl)ccc2c1Nc1ccc(C)cc1C | 140% (inactive)
37 | Cc1ccc(C(=O)Nc2nc(-c3nnn(-c4cccc(Cl)c4C)c3C)ns2)cc1C | 136% (inactive)
38 | COc1ccc(S(=O)(=O)c2cn(C)c3ccc(C)cc3c2=O)cc1 | 82% (inactive)
39 | c1ccc(N2CCN(c3ncnc4c3nc3n4CCCCC3)CC2)cc1 | 72% (inactive)
40 | CCc1ccc(NC(=O)C(CC)n2c(=O)c(C(F)(F)F)nc3ccccc32)cc1 (stereo unspecified) | 81% (inactive)
41 | COc1cc(NS(=O)(=O)c2ccc3c(c2)CCN3S(C)(=O)=O)cc(OC)c1 | 73% (inactive)
42 | Cc1ccc(OCC(=O)Nc2ccccc2C(=O)OCc2cc(=O)n3c(C)csc3n2)cc1 | 72% (inactive)
43 | CC(C)N(C(=O)CN1CCN(Cc2ccccc2)CC1)C(C)C | 107% (inactive)
44 | Cc1cccc(Cn2c(Cc3ccccc3)nc3ccccc32)c1 | 29% (active)
45 | CCC(C(=O)OC(C)C)n1cnc2sc3c(c2c1=O)CCC(C)C3 (stereo unspecified) | 71% (inactive)
46 | Cc1cccn2c(=O)c(C(=O)NCCc3ccc(Cl)cc3)cnc12 | 77% (inactive)
47 | CCOc1ccc(OCC)c(NC(=O)c2cnc3c(-c4ccccc4)c(C)nn3c2C)c1 | 63% (inactive)
48 | COc1ccc(Cn2ccc3nc(C)c(C(=O)Nc4ccc(OC)cc4)cc3c2=O)cc1 | 85% (inactive)

Row | Compound | survival
49 | CCc1ccc(CNC(=O)c2cc(=O)[nH]c3ccc(S(=O)(=O)N4CCCCC4)cc23)cc1 | 91% (inactive)
50 | Cc1ccc2nc(COc3ccccc3NC(=O)c3ccc(F)cc3)cc(=O)n2c1 | -3% (active)
51 | Cc1ccccc1NC(=O)Cn1cc(S(=O)(=O)c2ccccc2)c(=O)c2ccccc21 | 105% (inactive)
52 | O=C(CN1C(=O)CCn2nc(-c3ccccc3)cc21)NCc1ccc(Cl)cc1 | -3% (active)
53 | COCC(C)NC(=O)C1=CC(c2ccc3c(c2)OCO3)=NS(=O)(=O)N1C (stereo unspecified) | 103% (inactive)
54 | CCOc1ccccc1CNS(=O)(=O)c1ccc2[nH]c(=O)ccc2c1 | 71% (inactive)
55 | CC(Nc1ccc(-c2nc(-c3ccncc3)no2)cc1[N+](=O)[O-])c1ccccc1 (stereo unspecified) | 87% (inactive)
56 | O=C(c1ccco1)n1nc(-c2ccccc2)nc1NCc1ccc(Cl)cc1 | 85% (inactive)
57 | CCOC(=O)CN(Cc1ccccc1)C(C(=O)NC1CCCCC1)c1ccccc1 (stereo unspecified) | -2% (active)
58 | Cc1ccc(CN2CCC(CNc3ncnc4onc(-c5ccc(F)cc5)c34)CC2)cc1 | -4% (active)
59 | Cc1cccc(C)c1OCC(=O)N1CCC(c2nc3ccccc3o2)CC1 | 81% (inactive)
60 | Oc1ccc(-c2nc(-c3ccccc3)c(-c3ccc(Br)cc3)[nH]2)cc1 | -2% (active)
61 | COc1ccc(OC)c(NC(=O)CSC2=Nc3ccccc3C3=NC(CCC(=O)NCc4ccco4)C(=O)N23)c1 (stereo unspecified) | 70% (inactive)
62 | Cc1ccc(-c2nc(CCNC(=O)C(=O)Nc3ccc(F)cc3F)cs2)cc1 | 63% (inactive)
63 | Cc1cccc(C(CC(=O)NCC2(c3ccccc3)CCCC2)c2ccccc2)c1O (stereo unspecified) | 2% (active)
64 | Cc1ccc2c(c1)c1c(c(=O)n(-c3ccccc3)c(=O)n1CC(=O)NCC1CCCO1)n2C (stereo unspecified) | 72% (inactive)
65 | Cc1cc(NC(=O)CSc2nc(-c3cccc(F)c3)nc3c2c(=O)n(C)c(=O)n3C)no1 | 68% (inactive)
66 | CCOC(=O)c1cc(C(C)(C)C)oc1CN | 95% (inactive)
67 | Cc1ccc(NC(=O)c2oc3ccccc3c2NC(=O)C2CCCCC2)cc1 | 4% (active)
68 | Cc1cc(C)cc(NS(=O)(=O)c2ccc3[nH]cc(C(=O)NC4CCCCC4)c(=O)c3c2)c1 | 27% (inactive)
69 | COc1cc(OC)c(NC(=O)CC(c2cccs2)N2Cc3ccccc3C2=O)cc1Cl (stereo unspecified) | 101% (inactive)
70 | O=C(CSc1ncc(-c2ccccc2)[nH]1)Nc1cccc(Br)c1 | 13% (inactive)
71 | COc1ccc(-n2ncc(C(=O)N3CCc4ccccc4C3)c2C2CCN(C(=O)OC(C)(C)C)CC2)cc1 | 63% (inactive)
72 | COc1ccc(NC(=S)N(Cc2ccco2)Cc2cc3cc(C)c(C)cc3[nH]c2=O)cc1 | 103% (inactive)

Row | Compound | survival
73 | CCN(C(=O)CSc1nc(-c2ccccc2)no1)c1cccc(C)c1 | -2% (active)
74 | O=C(O)CN1C(=O)/C(=C\c2ccccc2)SC1=S | 102% (inactive)
75 | COc1ccc(OC)c(NC(=O)c2cc(=O)c3c(C)cc(C)cc3o2)c1 | 87% (inactive)
76 | CCN(c1ncnc2c1cnn2-c1cc(Cl)ccc1C)C1CCCCC1 | 80% (inactive)
77 | O=C(Nc1ccc(Br)c2cccnc12)c1cccc2ccccc12 | 35% (inactive)
78 | O=C(NCC1CCCCC1)C1CCCN1C(=O)NC1CCCCC1 (stereo unspecified) | 106% (inactive)
79 | O=S(=O)(Nc1cccc(-c2ccc(N3CCCCCC3)nn2)c1)c1ccc(F)cc1 | 55% (inactive)
80 | COc1ccc(-c2nc3ccccc3o2)cc1NC(=O)c1ccc(OCC(C)C)cc1 | 55% (inactive)
81 | Cc1ccc(SCc2nc(-c3ccc(C(=O)Nc4cc(C)ccc4C)cc3)oc2C)cc1 | 129% (inactive)
82 | CCn1nnc2cc(C(=O)Nc3ccc(OC)cc3)ccc21 | 73% (inactive)
83 | CCN(CC)C(=O)Cn1c(=O)cc(C)c2c(C)nn(-c3cccc(Cl)c3C)c21 | 85% (inactive)
84 | COc1ccc(COC(=O)c2[nH]c3c(c2C)C(=O)CC(c2ccc(OC)c(OC)c2)C3)cc1 (stereo unspecified) | 92% (inactive)
85 | CCCS(=O)(=O)N1CCN(Cc2ccc(OC)c(OCC)c2)CC1 | 103% (inactive)
86 | Cc1ccc(NC(=O)c2sc3ccccc3c2Cl)cc1 | 76% (inactive)
87 | CCCN(Cc1cccs1)C(=O)Nc1ccc(Br)cc1F | 76% (inactive)
88 | Cc1ccc(COC(=O)c2[nH]c3c(c2C)C(=O)CC(c2ccc(Cl)cc2)C3)cc1 (stereo unspecified) | 84% (inactive)
89 | COC(=O)c1sc(-c2ccccc2)cc1NC(=O)c1cccc(Cl)c1 | 38% (inactive)
90 | O=C(NCC(c1cccs1)S(=O)(=O)c1cccs1)c1c(F)cccc1F (stereo unspecified) | 71% (inactive)
91 | CC(C)CCN(Cc1ccco1)C(=O)c1cc2c(Cl)nc3ccccc3c2s1 | 77% (inactive)
92 | CC(C)CCOc1ccc(C(=O)Nc2sc3c(c2C#N)CCCCC3)cc1 | 135% (inactive)
93 | CCC1CN(C(=O)N2CCC(C(=O)NCCCc3ccccc3)CC2)c2cc(C)ccc2O1 (stereo unspecified) | 79% (inactive)
94 | COc1ccc(N2CCN(c3ccc(-c4nc(-c5ccccc5C)no4)cc3[N+](=O)[O-])CC2)cc1 | 88% (inactive)
95 | CCOC(=O)c1nc(Nc2ccc(OC)cc2)c2ccccc2n1 | 143% (inactive)
96 | O=C(Cc1ccc(F)cc1)NCCc1csc(-c2cccc(F)c2)n1 | 69% (inactive)
